Some test systems named below: DU-145 prostate; K-562 leukemia; MALME-3M melanoma; MDA-MB-231 breast; RXF 393 renal; SF-268 CNS; SF-295 CNS; SF-539 CNS; UACC-257 melanoma; M14 melanoma; HCT-15 colon; HT29 colon; SNB-75 CNS; SNB-19 CNS; U251 CNS; PC-3 prostate; SK-MEL-5 melanoma; UACC-62 melanoma; LOX IMVI melanoma.
What all share (test): NCI-60 one-dose screen, 48 h (100 = growth as untreated, 0 = no growth, -100 = all killed)
Holding throughout (conditions): 10 µM unless noted

This is part of a sample that, as a whole, favours compounds with a hit. Of some 83,000 tested, about 20% had one in any assay.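 Single-concentration screen, 48 h exposure, 96-well plates. Endpoint: percent growth. Below 10 = active.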 A number with no mark means an inactive call. Active and inactive are the calls of the source.

On to `C=C1C(=O)O[C@H]2[C@H]1CC/C(COC(=O)NCCOCCOCC(=O)Nc1ccc(OC)c(C(N)=O)c1O)=C\CC[C@@]1(C)O[C@@H]21`, for which the growth is 76.9% in the assay with DU-145 prostate; 25.6% in the assay with K-562 leukemia; 62.1% with MALME-3M melanoma; 52% in the assay with MDA-MB-231 breast; -9.54% (active) in the assay on RXF 393 renal; 81.9% with SF-268 CNS. Besides, the growth in the assay on SF-295 CNS was 97.7%; in the assay on SF-539 CNS it was 37%; in the assay on UACC-257 melanoma it was 57.1%; with M14 melanoma, 60.4%; in the assay on HCT-15 colon, 85.4%; with HT29 colon, 37.2%. In addition, the growth with SNB-75 CNS was 80.1%; with SNB-19 CNS, 77.8%; with U251 CNS, 70.5%; in the assay on PC-3 prostate, 51.4%; in the assay with SK-MEL-5 melanoma, 84.9%; with UACC-62 melanoma it was 44.4%. For the same compound, the growth with LOX IMVI melanoma is 57.2%.

As to `O=C(N/N=C/[C@H](O)[C@H](O)[C@H](O)CO)c1ccc(NC(=O)c2cccnc2)cc1`, the growth in the assay on DU-145 prostate was 111%; in the assay on K-562 leukemia, 105%; in the assay on MALME-3M melanoma it was 108%; in the assay on MDA-MB-231 breast, 94.5%; with RXF 393 renal, 107%; in the assay with SF-268 CNS, 98.6%. For the same compound, the growth with SF-295 CNS was 101%; in the assay on SF-539 CNS, 98.5%; with UACC-257 melanoma, 99.8%; in the assay with M14 melanoma, 102%; with HCT-15 colon, 106%; with HT29 colon it was 104%. The growth in the assay on SNB-75 CNS is 97.4%; in the assay with SNB-19 CNS, 97.7%; with U251 CNS, 105%; in the assay with PC-3 prostate, 96.3%; in the assay with SK-MEL-5 melanoma, 104%; in the assay on UACC-62 melanoma, 96.2%. Besides, the growth in the assay with LOX IMVI melanoma was 99.1%.

Regarding `O=C1c2cccc3cccc(c23)C(=O)N1Nc1nc(N2CCOCC2)nc(N2CCN(c3ccccc3)CC2)n1`, the growth in the assay on DU-145 prostate was 55%; with K-562 leukemia, 18.4%; with MALME-3M melanoma it was 21.7%; in the assay with MDA-MB-231 breast, 56.3%; in the assay on RXF 393 renal, 30.9%; in the assay with SF-268 CNS, 53.8%. In addition, the growth in the assay on SF-295 CNS was 20.6%; in the assay with SF-539 CNS it was 50.2%; in the assay with UACC-257 melanoma it was 71.8%; in the assay with M14 melanoma it was 19.4%; in the assay with HCT-15 colon, 33.7%; with HT29 colon, 24.3%. Also, the growth in the assay on SNB-75 CNS was 21.4%; with SNB-19 CNS it was 45.6%; with U251 CNS, 59.3%; in the assay on PC-3 prostate, 43.4%; in the assay on SK-MEL-5 melanoma, 4.98% (active); in the assay with UACC-62 melanoma, 32.2%. In the assay with LOX IMVI melanoma, the growth is 39.2%.

Regarding `COc1ccc(OC)c(/C=C/c2nnc(Nc3ccccc3)o2)c1`, the growth in the assay on DU-145 prostate was 93.3%; with K-562 leukemia, 83.2%; in the assay with MALME-3M melanoma, 116%; in the assay on MDA-MB-231 breast, 95%; with RXF 393 renal it was 93.6%; with SF-268 CNS it was 98.5%. Moreover, the growth in the assay with SF-295 CNS was 91.1%; with SF-539 CNS it was 103%; in the assay on UACC-257 melanoma it was 117%; in the assay on M14 melanoma, 110%; with HCT-15 colon, 90.5%; in the assay on HT29 colon it was 93.6%. In addition, the growth is 82.1% in the assay with SNB-75 CNS; 96.9% in the assay on SNB-19 CNS; 98% with U251 CNS; 93.8% in the assay on PC-3 prostate; 90% with SK-MEL-5 melanoma; 92.1% with UACC-62 melanoma. Besides, the growth in the assay on LOX IMVI melanoma is 99.5%.

Consider `CC(=O)N1CCN(c2ccc(OCC3CO[C@](Cn4ccnc4)(c4ccc(Cl)cc4Cl)O3)cc2)CC1` (some centres not stated), for which the growth is 105% in the assay with DU-145 prostate; 56.6% in the assay with K-562 leukemia; 77.4% with MALME-3M melanoma; 77.5% in the assay with MDA-MB-231 breast; 80.6% in the assay with RXF 393 renal; 96% with SF-268 CNS. Besides, the growth with SF-295 CNS was 97.6%; with SF-539 CNS it was 91%; in the assay with UACC-257 melanoma it was 83.7%; in the assay with M14 melanoma, 83.8%; in the assay on HCT-15 colon it was 75%; with HT29 colon it was 80.6%. The growth in the assay with SNB-75 CNS was 79.6%; in the assay with SNB-19 CNS, 97.2%; with U251 CNS, 87.4%; with PC-3 prostate, 76.5%; with SK-MEL-5 melanoma, 14.5%; with UACC-62 melanoma it was 57.2%. In addition, the growth with LOX IMVI melanoma was 91.6%.

As to `CCCCCCNC(=O)Oc1ccc(/C(=C(\C)c2ccc(Cl)cc2)c2ccc(OCCN3CCCCC3)cc2)cc1`, the growth was 69.3% in the assay with DU-145 prostate; 1.22% (active) in the assay with K-562 leukemia; 31.6% in the assay with MALME-3M melanoma; 53.4% in the assay with MDA-MB-231 breast; 24.1% in the assay with RXF 393 renal; 56.6% in the assay with SF-268 CNS. Besides, the growth in the assay on SF-295 CNS is 48.2%; in the assay with SF-539 CNS, 42.5%; with UACC-257 melanoma it was 18.6%; with M14 melanoma, -33.5% (active); with HCT-15 colon, 8.87% (active); with HT29 colon, -10.1% (active). For the same compound, the growth in the assay with SNB-75 CNS was 59.5%; in the assay with SNB-19 CNS it was 68%; with U251 CNS, 34.7%; in the assay with PC-3 prostate it was 29.6%; in the assay with SK-MEL-5 melanoma, 25%; with UACC-62 melanoma it was 54.5%. In addition, the growth in the assay with LOX IMVI melanoma is 3.75% (active).

Regarding `COc1cc(C2CC(c3ccc(N(C)C)cc3)=NN2C(C)=O)cc(OC)c1OC` (configuration not stated), the growth with DU-145 prostate is 2.14% (active); with K-562 leukemia, 17.6%; with MALME-3M melanoma it was 37.9%; in the assay with MDA-MB-231 breast, 56.3%; in the assay with RXF 393 renal, -17.7% (active); with SF-268 CNS, 35%. The growth in the assay with SF-295 CNS was 12.1%; in the assay with SF-539 CNS, -21.4% (active); with UACC-257 melanoma it was 56.5%; with M14 melanoma, 19.4%; with HCT-15 colon it was 24.6%; in the assay with HT29 colon, 9.83% (active). Besides, the growth in the assay on SNB-75 CNS was -23.6% (active); with SNB-19 CNS it was 39.3%; with U251 CNS it was 29.3%; in the assay with PC-3 prostate, 29.4%; in the assay with SK-MEL-5 melanoma it was 9% (active); with UACC-62 melanoma, 26.9%. In the assay on LOX IMVI melanoma, the growth is 37.6%.

Regarding `O=C1c2cccc3cccc(c23)C(=O)N1Nc1nc(NC2CCCCC2)nc(N2CCOCC2)n1`, the growth in the assay on DU-145 prostate is 108%; in the assay with K-562 leukemia, 88.9%; in the assay with MALME-3M melanoma, 90.1%; in the assay on MDA-MB-231 breast, 82.9%; with RXF 393 renal, 109%; in the assay on SF-268 CNS, 99.7%. The growth in the assay with SF-295 CNS is 105%; in the assay on SF-539 CNS, 98.4%; in the assay on UACC-257 melanoma, 100%; in the assay on M14 melanoma, 95.4%; in the assay with HCT-15 colon it was 93.1%; in the assay with HT29 colon, 107%. The growth in the assay with SNB-75 CNS was 88.9%; in the assay on SNB-19 CNS it was 91%; in the assay on U251 CNS, 97.5%; in the assay with PC-3 prostate it was 98.2%; with SK-MEL-5 melanoma it was 92.7%; in the assay with UACC-62 melanoma, 89.1%. In addition, in the assay on LOX IMVI melanoma, the growth is 91.1%.

The values above are taken from PubChem BioAssay (NCI).
